# Screens: PubChem BioAssay, several laboratories
# Peg3 promoter = Peg3 promoter-driven luciferase inhibitors, primary screen, cell-based, HeLa, luciferase luminescence. hit rate 1.7% among 360,000. HeLa PEG-Prom luciferase reporter, overnight. inhibition, % at 20 µM. AID 588405, 2011;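 active means inhibition of at least 50% at 20 µM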
# ABHD5-PLIN5 inh = ABHD5-PLIN5 interaction inhibitors, primary screen, cell lysate, split luciferase complementation, luminescence; Perilipin-5 (Homo sapiens) + 1-acylglycerol-3-phosphate O-acyltransferase ABHD5 (Homo …; Split G. princeps luciferase complementation, 4 h; inhibition, % at 4 µM; hit rate 0.78% among 360,000; AID 602281, 2012;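 active means inhibition above the mean inhibition across every tested compound plus 3 SD, cut at about 22% in these data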;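 further: 0% = DMSO only wells and the 100% control is not disclosed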
# Shn3 3UTR inh = reduction of Shn3 3'UTR firefly luciferase signal, primary screen, Schnurri-3 inhibitor project, cell-based, Clone20 osteoblasts, set 2. AID 588674, 2011. inhibition, % at 12.5 µM. Clone20 osteoblast Shn3 3'UTR firefly luciferase, 24 h. hit rate 0.52% among 360,000;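 active means mean inhibition of at least 75% with every replicate also reaching 75%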;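 further: 0% = median of neutral control wells and 100% = pilot-screen positive control compound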
# MITF TRPM1 inh = inhibitors of MITF-dependent TRPM1 promoter reporter, primary screen, cell-based, SK-MEL-5, single point, luciferase; SK-MEL-5 TRPM1 promoter luciferase, 24 h; inhibition, % at 12.5 µM; hit rate 0.83% among 330,000;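 active means mean inhibition across replicates of 60% or more, whatever share of single replicates reaches that level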
# PAX8 reporter = inhibitors of PAX8-driven TPO luciferase reporter, primary screen, RMG-I cells, single concentration | SteadyGlo, 24 h | inhibition, % at 12.6 µM | hit rate 1.2% among 360,000 | AID 652154, 2013;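 active means mean replicate inhibition at least 60% with every replicate also reaching 60%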;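 further: luciferase light reporting Pax8 driven TPO promoter activity; plate controls were median of neutral control wells for no effect and mitoxantrone controls for full effect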
# EWS-Fli inh = EWS/Fli-driven NR0B1 reporter inhibitors, primary screen, A673 cells, NR0B1 luciferase, luminescence, MLPCN library | hit rate 0.67% among 350,000 | inhibition, % at 12.6 µM | viability-normalised;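 active means mean inhibition of at least 50% after viability correction, with every replicate also passing that limit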;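 further: firefly luciferase signal divided by Alamar Blue viability fluorescence both relative to DMSO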
# ABHD5-PLIN5 conf = ABHD5-PLIN5 interaction inhibitors, confirmation, biochemical, luminescence. shares compounds with ABHD5-PLIN5 inh. inhibition, % at 4 µM. hit rate 67% among 2,200. AID 651612, 2012; in the data active means inhibition above about 23%;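 further: 0% = DMSO vehicle wells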
# HNF4 counter = HNF4 dimerization inhibitors, counter-screen for ABHD5-PLIN5 interaction inhibitor project, biochemical, split-luciferase complementation, luminescence | shares compounds with ABHD5-PLIN5 inh | inhibition, % at 4 µM | hit rate 77% among 2,200 | AID 651674, 2012;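 active means mean inhibition across replicate wells exceeding the computed hit threshold, cut at about 13% in these data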;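 further: light from luciferase halves that rejoin when HNF4 fusion proteins dimerize; 0% = DMSO only wells and the 100% control is not given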
# Target sequence (P41235 whole entry, looked up, the tested form may be a part): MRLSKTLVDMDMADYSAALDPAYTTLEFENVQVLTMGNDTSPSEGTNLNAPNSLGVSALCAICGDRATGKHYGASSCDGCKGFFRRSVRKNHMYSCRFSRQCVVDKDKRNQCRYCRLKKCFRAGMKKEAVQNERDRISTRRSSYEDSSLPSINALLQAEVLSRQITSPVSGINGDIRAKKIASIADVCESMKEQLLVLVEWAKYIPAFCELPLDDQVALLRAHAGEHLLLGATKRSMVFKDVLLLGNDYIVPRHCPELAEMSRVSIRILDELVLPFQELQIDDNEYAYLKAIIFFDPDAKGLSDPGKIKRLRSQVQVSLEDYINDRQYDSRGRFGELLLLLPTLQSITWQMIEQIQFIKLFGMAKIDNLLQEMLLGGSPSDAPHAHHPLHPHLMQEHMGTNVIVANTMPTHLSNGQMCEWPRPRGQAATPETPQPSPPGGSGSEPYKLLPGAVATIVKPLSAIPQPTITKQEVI
# * = called active by the depositor; · = no result given. A selection: hits, their analogues and other compounds. The true share with any hit is near 3%.
SMILES,Peg3 promoter,ABHD5-PLIN5 inh,Shn3 3UTR inh,MITF TRPM1 inh,PAX8 reporter,EWS-Fli inh,ABHD5-PLIN5 conf,HNF4 counter
CC(C)NC(=O)N[C@H]1C=C[C@H](CC(=O)O)O[C@H]1CO,·,·,·,·,-12,0,·,·
CC(=O)n1cc(CO)c2ccccc21,-8,-9,-3,11,·,11,·,·
Cn1cnc(S(=O)(=O)N2C[C@H](O)COC[C@@H]3O[C@@H](CC(=O)N4CCN(c5ccccc5)CC4)CC[C@H]32)c1,·,·,·,·,13,-5,·,·
COc1cc(/C=C/c2cc(C(F)(F)F)[nH]c(=O)n2)cc(OC)c1OC,25,31*,-11,23,50,5,47*,43*
CNC(=S)N(CCc1c(C)[nH]c2ccc(C)cc12)Cc1ccco1,0,31*,1,5,19,24,2,-6
C#CCOCCOCCOCCNc1nc(N2CCN(C(=O)CCCCCCCCCCNC(=O)[C@@H]([C@H](C)O)n3cc(C)nn3)CC2)nc(N2CCN(C(=O)CCCCCCCCCCNC(=O)[C@@H]([C@H](C)O)n3cc(C)nn3)CC2)n1,-60,40*,10,36,-4,17,8,-13
CCS(=O)(=O)c1ncc(Cl)c(C(=O)Nc2ccc(S(=O)(=O)N(C)c3ccccc3)cc2)n1,102*,78*,99*,98*,110*,·,92*,99*
CC[n+]1c(/C=C2\Sc3ccccc3N2C)ccc2cccc(C)c21,114*,24*,89*,104*,61*,44,23*,26*
CN(C)CCCNc1nc2cc(-c3ccsc3)sc2c(=O)n1C,-4,1,-22,·,-1,-6,·,·
C[C@H](CO)N1C[C@H](C)[C@H](CN(C)S(=O)(=O)c2cccs2)OCCCC[C@H](C)Oc2ccc(NC(=O)CCC(F)(F)F)cc2C1=O,·,·,·,·,14,5,·,·
CN1\C(=C/C=C/C=C/C=[N+](C)C)C(C)(C)c2ccccc21,32,24*,89*,59,51,66*,49*,38*
O=c1c2c(-c3ccccc3)csc2nc2c3ccccc3c(NCCN3CCOCC3)nn12,108*,23*,-9,6,20,0,11,5
C[C@H](CO)N1C[C@H](C)[C@H](CN(C)C(=O)C2CC2)Oc2cc(-c3ccccc3F)ccc2S1(=O)=O,·,·,·,·,·,4,·,·
C[C@@H]1CN([C@H](C)CO)C(=O)c2cc(C#CC3CCCCC3)cnc2O[C@@H]1CN(C)C(=O)C1CCCCC1,·,·,·,·,·,-6,·,·
Cc1ccc(-c2oc3ncnc(N)c3c2-c2ccc(C)cc2)cc1,20,24*,8,7,·,·,7,4
CCC(=O)N[C@H]1CC[C@H](CC(=O)NCc2ccccc2F)O[C@H]1CO,·,·,·,·,-2,4,·,·
O=C(NCc1ccco1)c1nn2c(C(F)(F)F)cc(-c3cccs3)nc2c1Br,5,26*,10,6,·,·,34*,62*
COc1ccc(C2CC(c3cccs3)=Nc3ccccc3S2)cc1 (stereo not given),-170,60*,-47,-17,·,-52,-4,-11
O=S(=O)(/C=C/C=C/S(=O)(=O)c1ccccc1)c1ccccc1,100*,90*,98*,111*,117*,65*,91*,111*
O=C1c2cccc3c(O)ccc(c23)C(=O)N1Cc1ccco1,-11,45*,13,·,9,3,24*,53*
CC1(C)COC(c2cc([N+](=O)[O-])ccc2Cl)=N1,4,2,1,4,·,·,·,·
O=C(NCC[C@@H]1CC[C@H](NS(=O)(=O)c2ccc(F)cc2)[C@H](CO)O1)c1ccccc1F,·,·,·,·,·,6,·,·
Cc1cc(C)c2c(=O)n(CC(=O)NC3CCCC3)sc2n1,8,27*,11,14,-15,-2,33*,107*
CC1(C)CC(=O)C(C(C2=C(O)CC(C)(C)CC2=O)c2ccc([N+](=O)[O-])cc2)C(=O)C1 (stereo not given),4,-3,-14,1,17,-1,·,·
C[C@@H]1CCCCO[C@@H](CN(C)CC2CC2)[C@H](C)CN([C@@H](C)CO)C(=O)c2cc(NC(=O)Nc3ccc(C(F)(F)F)cc3)ccc2O1,·,·,·,·,23,6,·,·
SMILES,Peg3 promoter,ABHD5-PLIN5 inh,Shn3 3UTR inh,MITF TRPM1 inh,PAX8 reporter,EWS-Fli inh,ABHD5-PLIN5 conf,HNF4 counter
N#CC(C#N)=C1C=CC=CN1/C(=C\c1ccco1)C(=O)c1ccccc1,99*,54*,96*,104*,122*,78*,102*,110*
COc1ccc(S(=O)(=O)Nc2ccc3c(c2)C(=O)N([C@@H](C)CO)C[C@@H](C)[C@@H](CN(C)Cc2ccc(Cl)c(Cl)c2)OCCCC[C@@H](C)O3)cc1,·,·,·,·,48,-9,·,·
CCN(CC)S(=O)(=O)c1ccc(C)c(C)c1,12,3,1,-1,0,·,·,·
O=C(/C=C/c1ccnc2ccccc12)c1cccs1,102*,63*,-5,31,-135,22,92*,92*
COc1ccc(NC(=O)CSc2c3c(nc4ccccc24)CCCC3)c(OC)c1,5,25*,45,14,-12,·,29*,44*
O=C(C[C@H]1CC[C@@H]2[C@H](COC[C@@H](O)CN2C(=O)c2cccnc2)O1)NC1Cc2ccccc2C1,·,·,·,·,-4,1,·,·
COc1ccc2c3c([nH]c2c1)[C@H](CO)N(Cc1cccc(F)c1)CC31CCN(C(C)=O)CC1,·,·,·,·,-17,18,·,·
Cc1cccc(C=CC(=O)c2ccccc2)c1,-124,27*,16,-45,-183,-109,57*,44*
Cc1ccc(S(=O)(=O)N2CN(CC3CCCO3)c3nc4ccccc4nc32)c(C)c1 (stereo not given),8,1,-14,4,-12,·,·,·
O=C(/C=C/c1ccc2c(c1)OCCCO2)c1ccccc1O,-176,27*,-156,-48,-219,-35,78*,53*
O=C1Cc2ccccc2Sc2ccccc21,11,39*,1,-8,·,·,-1,12*
